Experimental data reported in PubChem BioAssay (Tox21).
Records with an inconclusive call do not appear. Unmarked numbers belong to inactive results. Active and inactive are the calls of the source. Calls follow the shape of the dose curve; as a rule, active = well fitted activation curve with a large enough effect in the repeat runs; inconclusive = weak or mixed curves; inactive = flat fitted curve, though single readings scatter.

target: Nuclear receptor subfamily 1 group I member 2 (Homo sapiens) (UniProt O75469); assay: Human pregnane X receptor (PXR) activation by small molecules, qHTS assay (AID 1346985); conditions: DPX-2 HepG2 CYP3A4-luciferase, 24 h; series mostly up to 38.3 µM; activation: at the top concentration; also: nearly all actives have a fitted effect of over 40% in size
Text: National Center for Advancing Translational Sciences [NCATS]
NIH Chemical Genomics Center [NCGC]
U.S. Environmental Protection Agency [EPA]
National Institutes of Environmental Health Sciences [NIEHS]
National Toxicology Program [NTP]
The Pregnane X receptor (PXR), a ligand activated nuclear receptor plays a critical role in the regulation of genes involved in drug metabolism and transporters. Activation of PXR may be involved in the unwanted adverse drug-drug interactions. […] Therefore, identification of compounds with the potential for PXR activation can be of importance in improving the efficacy of drugs with less toxicity and avoiding drug-drug interactions.
DPX-2 (Puracyp, Inc.) cell lines, used for screening against human PXR activation has HepG2 cells co-transfected with a PXR response element and a luciferase construct containing CYP3A4 promoter. Increase in luciferase activity can be used to identify the compounds that activate the PXR pathway.
DPX-2 cells were dispensed at 2,000 cells per well in 5uL of assay medium into white, solid-bottom 1536-well plates using a Multidrop Combi dispenser (Thermo Scientific). The assay plates were incubated at 37C for 5hr before transferring 23nL of test compounds dissolved in DMSO and positive control via Pintool station (Wako). The assay plates were incubated at 37C for 24hr. Then 5ul One-Glo assay reagent (Promega) was added to each plate by a Flying Reagent Dispenser (FRD, Aurora Discovery) and following 30 min incubation at room temperature, luciferase activity was quantified on a ViewLux plate reader (Perkin Elmer).
% is scaled to controls: 0 for no effect and ±100 for the full control effect; potency is read from the fitted curve at half-maximal effect.

Structure (SMILES) | activation | Potency
COc1cc(C(=S)N2CCOCC2)cc(OC)c1OC | 1.69% | 
N[C@@H](COP(=O)(O)O)C(=O)O | -4.44% | 
O=C1c2cccc3c2[C@H](CCC3)CN1[C@@H]1CN2CCC1CC2 | 15.2% | 
Cc1cccc(C)c1NC(=O)c1ccccc1C(=O)O | 4.99% | 
C[C@H](N)[C@H](O)c1cccc(O)c1 | 4.49% [at 17.1 µM] | 
CC(=O)Nc1ccc(S(=O)(=O)Nc2ccc([N+](=O)[O-])cc2)cc1 | 11% | 
O=C(NCCc1c[nH]c2ccccc12)c1cccnc1 | 17% | 
COc1ccc2c(c1OC)C(=O)O[C@@H]2[C@H]1c2c(cc3c(c2OC)OCO3)CCN1C |  | 22.4 µM (active)
Nc1ncnc(Nc2ccccc2)n1 | 17.8% | 
CC[C@H](C)C(=O)O[C@H]1C[C@H](O)C=C2C=C[C@H](C)[C@H](CC[C@@H](O)C[C@@H](O)CC(=O)O)[C@H]21 | -8.7% | 
CCOc1cc(NC(C)=O)ccc1C(=O)OC | -2.68% | 
COP(=O)(OC)OC(c1ccc(Cl)cc1)P(=O)(OC)OC (stereo not given) | 10.6% | 
CC(CC=O)CCCC(C)(C)O (stereo not given) | 6.82% | 
Cc1cccc(C)c1OCC(C)N (stereo not given) | 5.42% | 
Nc1ccc(S(=O)(=O)Nc2ccc(Cl)nn2)cc1 | 7.48% [at 17.1 µM] | 
NNc1nnc(NN)c2ccccc12 | 0.0761% | 
O=C(CCN1CCN(CCO)CC1)N1c2ccccc2Sc2ccc(C(F)(F)F)cc21 |  | 15.8 µM (active)
CC(S)C(=O)NCC(=O)O (stereo not given) | -1.55% | 
C[C@H](CCC(=O)O)[C@H]1CC[C@H]2[C@@H]3C(=O)C[C@@H]4CC(=O)CC[C@]4(C)[C@H]3CC(=O)[C@]12C | -4.03% | 
COC(=O)c1ccccc1C(=O)c1ccc(OCCN2CCCCC2)cc1 | 8.75% | 

Structure (SMILES) | activation | Potency
C[C@@H](O)[C@H]1C(=O)N2C(C(=O)O)=C(SCCN=CN)C[C@H]12 | 1.94% [at 17.1 µM] | 
CCN1CCc2nc(N)oc2CC1 | -5.44% | 
Oc1cn2c(n1)Nc1ccc(Cl)c(Cl)c1C2 | 4.5% | 
O=C(O)Cc1cn(-c2ccccc2)nc1-c1ccc(Cl)cc1 | -1.12% | 
COc1nccnc1NS(=O)(=O)c1ccc(N)cc1 | -1.8% | 
CC(=O)N[C@@H](CCC(=O)O)C(=O)O | -4.52% | 
NC(CO)C(=O)NNCc1ccc(O)c(O)c1O (stereo not given) | -3.64% | 
Cc1cc2cc3c(C)cc(=O)oc3c(C)c2o1 | 2.4% [at 17.1 µM] | 
NS(=O)(=O)c1ccc(NC(=O)CCC(=O)O)cc1 | -2.73% | 
CC(=O)NCc1c(I)c(NC(C)=O)c(I)c(C(=O)O)c1I | 0.0127% | 
CC(C)NCC(O)COc1ccc(COCCOC(C)C)cc1 (stereo not given) | -0.482% | 
Cc1c(I)c(=O)n(-c2ccccc2)n1C | 22.8% | 
O=C1c2ccccc2C(=O)C1c1ccccc1 | -1.76% [at 17.1 µM] | 
CC1(C)S[C@@H]2[C@H](N=CN3CCCCCC3)C(=O)N2[C@H]1C(=O)O | 19.7% | 
COc1ccc(-c2cc(=O)c3c(O)cc(O[C@@H]4O[C@H](CO[C@@H]5O[C@@H](C)[C@H](O)[C@@H](O)[C@H]5O)[C@@H](O)[C@H](O)[C@H]4O)cc3o2)cc1O | -15.3% | 
O=C(CS(=O)Cc1ccco1)NC/C=C\COc1cc(CN2CCCCC2)ccn1 (stereo not given) | 11.4% | 
COc1cc(NS(=O)(=O)c2ccc(N)cc2)nc(OC)n1 | 27.2% [at 17.1 µM] | 
O=C(NCCN1CCOCC1)c1ccc(Cl)cc1 | -1.3% | 
Cc1ccsc1/C=C/C1=NCCCN1C | -3.55% [at 17.1 µM] | 
NCCS | -7.17% | 
